Screens: PubChem, National Center for Advancing Translational Sciences (NCATS)
Sampled rows, rich in hits. Any-hit rate of the full collection: about 1.4%.
FBPA Giardia inh: qHTS Assay for Inhibitors of Fructose-1,6-bisphosphate Aldolase from Giardia Lamblia; A8B2U2; purified Giardia FBPA; Potency, µM (doses to about 59.6 µM), most hits filed as inhibitors; 290,000 compounds, 0.71% hits; AID 2451, 2010; also: nearly all actives have a fitted effect of over 55% in size
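Giardia FBPA (40 nM reagent) was preincubated 10 min at RT with compound (up to 57.5 uM final), then substrate plus GAPDH/TPI/NAD/arsenate coupling system with diaphorase/resazurin was added; resorufin fluorescence (525/598 nm) was read after 20 min.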
AmpC inh no detg: qHTS Inhibitors of AmpC Beta-Lactamase (assay without detergent) | P00811 | AmpC nitrocefin hydrolysis, absorbance 480 nm, 0.0001% Triton | Potency, µM (highest dose often 57.1 µM), hits mostly inhibitors | 330,000 compounds, 0.52% hits | AID 485341, 2010; also: nearly all actives have a fitted effect of over 20% in size
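AmpC (5.3 nM in the dispensed reagent) in 20 mM phosphate pH 7.0 with 0.01% (detergent screen) or 0.0001% Triton X-100 was preincubated with compounds for 15 min at room temperature. Nitrocefin was then added from an 800 uM solution, and hydrolysis was followed at 480 nm.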
LmPK inhibitor: qHTS Assay for Inhibitors of Leishmania Mexicana Pyruvate Kinase (LmPK); AID 1721, 2009; Potency, µM (top dose mostly 57.5 µM), usual class: inhibitors; purified LmPK, Kinase-Glo ATP luminescence, 1 h; 290,000 compounds, 0.37% hits
Target sequence (Q27686 whole entry, looked up): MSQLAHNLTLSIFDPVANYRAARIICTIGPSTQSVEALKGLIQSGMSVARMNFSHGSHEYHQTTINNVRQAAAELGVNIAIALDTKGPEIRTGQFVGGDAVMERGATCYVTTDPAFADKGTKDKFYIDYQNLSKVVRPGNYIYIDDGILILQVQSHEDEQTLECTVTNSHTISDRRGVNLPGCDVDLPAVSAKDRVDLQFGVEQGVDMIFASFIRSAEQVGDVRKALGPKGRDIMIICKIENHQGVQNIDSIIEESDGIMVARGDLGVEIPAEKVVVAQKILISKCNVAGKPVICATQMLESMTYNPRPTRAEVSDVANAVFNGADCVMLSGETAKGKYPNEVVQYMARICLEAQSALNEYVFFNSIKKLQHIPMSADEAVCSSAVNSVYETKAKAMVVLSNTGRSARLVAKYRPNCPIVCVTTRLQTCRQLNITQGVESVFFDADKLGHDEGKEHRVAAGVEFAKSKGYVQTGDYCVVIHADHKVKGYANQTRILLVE
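Screened at intermediate enzyme activity to detect both inhibitors and activators: LmPK at 0.1 nM, with a 0.5 nM enzyme column as activation reference. PEP 0.5 mM, ADP 0.1 mM; ATP detected by luminescence after 1 h.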
RE007 growth inh: qHTS Assay for Inhibitors of the HIV-1 protein Vpr; S. pombe RE007 Vpr strain, BacTiter-Glo ATP luminescence, 24 h; Potency, µM (highest dose often 92.2 µM), hits mostly inhibitors; 360,000 compounds, 0.21% hits; AID 651644, 2012; active = well fitted falling curve with a large enough effect; inconclusive = small, poorly fitted or top-dose-only effect; inactive = no such curve, though single readings can be large or run the other way; also: nearly all actives have a fitted effect of over 50% in size
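Fission yeast RE007 carrying one integrated HIV-1 vpr copy, seeded at OD 0.01 in PMG+AL medium with 23 nL pinned compound. Grown 24 h at 30 degrees; viability read by BacTiter-Glo luminescence after 5 min.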
TbPYK inhibitor: qHTS of Trypanosoma Brucei Inhibitors; TbPYK enzyme, Kinase-Glo Plus ATP luminescence, 45 min; AID 624173, 2012; Potency, µM (titrated, usually from 76.8 µM), actives largely listed as inhibitors; 410,000 compounds, 0.12% hits; also: nearly all actives have a fitted effect of over 50% in size
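Readout: single end-point luminescence (Kinase-Glo Plus, 10 min). Reaction conditions were TbPYK/substrate plus 130 uM ADP, 45 min at RT, pH 7.2 TEA buffer. No-enzyme wells served as controls, and data were normalized before concentration-response fitting.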
AmpC detergent: qHTS Inhibitors of AmpC Beta-Lactamase (assay with detergent) | P00811 | AmpC hydrolysis of nitrocefin, absorbance 480 nm, 0.01% Triton | Potency, µM (titrated, usually from 114 µM), hits mostly inhibitors | 370,000 compounds, 0.041% hits | AID 485294, 2010; also: nearly all actives have a fitted effect of over 25% in size
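AmpC (5.3 nM in the dispensed reagent) in 20 mM phosphate pH 7.0 with 0.01% (detergent screen) or 0.0001% Triton X-100 was preincubated with compounds for 15 min at room temperature. Nitrocefin was then added from an 800 uM solution, and hydrolysis was followed at 480 nm.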
A number is an active result; . = inactive; ? = inconclusive; / = not tested or not shown; [ ] = dose if it differs, or a comment. Unless noted, calls follow the shape of the dose curve; as a rule, active = well fitted curve in the direction sought with a large enough effect; inconclusive = small, poorly fitted or top-dose-only effect, or another doubt; inactive = no such curve, though single readings can be large; an effect the other way counts as inactive or inconclusive.

SMILES	FBPA Giardia inh	AmpC inh no detg	LmPK inhibitor	RE007 growth inh	TbPYK inhibitor	AmpC detergent
Cc1ccccc1-n1c(-c2ccoc2C)n[nH]c1=S	.	.	28µM	.	?	.
CC1CCN(c2nc(Cl)nc(Nc3ccc([N+](=O)[O-])cc3)n2)CC1	.	10µM	.	.	.	?
Cc1ccc(C(=O)NCC(c2ccc3c(c2)OCO3)N2CCN(c3ccc(F)cc3)CC2)cc1 (stereo not drawn)	/	/	/	/	.	.
CN1C(=O)CC(c2ccccc2)Nc2ccccc21 (stereo not drawn)	.	.	.	.	.	.
CCc1cc(-c2n[nH]c(=S)n2Cc2ccccc2)cs1	.	.	10µM	.	?	.
Cc1ccc(S(=O)(=O)/C(C#N)=C/c2c[nH]c3ccccc23)cc1	.	17.8µM	.	.	.	.
CCCC(=O)OC/C(O)=C(\C#N)c1nc2ccccc2[nH]1	?	.[2.29 µM]	.	.	.	.
COC(=O)c1nn(-c2ccc3c(c2)CCN3C(C)=O)cc1O	/	.	10µM	.	18µM	.
CCC(=O)N1CCc2cc(Br)cc(S(=O)(=O)CCC(=O)N3CCN(c4ccccc4F)CC3)c21	/	/	/	/	.	.
O=C(Nc1ccccc1)C(Cl)C(=O)c1ccccc1 (stereo not drawn)	.	.	.	7.08µM	.	?
O=C(N/N=C\c1ccc2c(c1)OCO2)c1ccco1	.	.	14µM	.	.	.
Cc1cccc(-n2c(-c3ccoc3C)n[nH]c2=S)c1	.	.	?	.	?	?
Cc1ccc(-n2c(-c3cccnc3)n[nH]c2=S)c(C)c1	.	.	12.6µM	.[3.69 µM]	/	.
CCc1nc2ccccc2c(C(=O)Oc2cccc3cccnc23)c1C	.	.	.	.	.	.
COc1ccc(OC)c(/C=N/NC(=O)c2ccc(Cn3cc([N+](=O)[O-])cn3)o2)c1	.	40µM	.	.	.	?
N#Cc1ccc(-c2ccco2)nc1SCC(=O)c1ccc(Cl)cc1	.	10µM	.	.	.	.
CCCCN(C)CCCNC(=O)Cn1nc(CC)n2c(cc3sc(C)cc32)c1=O	/	/	/	/	.	.
C(=N\Nc1nc2ccccc2[nH]1)/c1ccccn1	?	.	?	?	?	?
O=C(COc1ccc(F)cc1)Nc1ccc2nc(SCC(=O)N3CCOCC3)sc2c1	/	/	/	/	.	.
COC(=O)c1nn(-c2ccc3c(c2)OCO3)cc1O	/	.	18µM	.	.	.
Cc1ccc(NC(=O)Cn2nc(C)n3cccc3c2=O)c(C)c1	/	/	/	/	.	.
O=c1c(O)c(-c2ccc(O)c(O)c2)oc2c(O)c(O)cc(O)c12	7.1µM	/	/	/	/	/
COCCCNC(=S)NC1CC2CCCC(C1)N2Cc1ccco1 (stereo not drawn)	.	1.78µM	.	.	.	.
CCCc1cc(-c2n[nH]c(=S)n2C(C)c2ccccc2)cs1 (stereo not drawn)	.	.	22µM	.	.	.
COCCCNC(=O)c1c(NC(=O)Cc2coc3c(C)c(C)ccc23)sc2c1CCCC2	/	/	/	/	.	.
SMILES	FBPA Giardia inh	AmpC inh no detg	LmPK inhibitor	RE007 growth inh	TbPYK inhibitor	AmpC detergent
CC1(C)OC(C)(C)/C(=C/Nc2ccc(O)cc2)C1=O	2.81µM	.	.	.	.	?
CC1(C(=O)O)CCC2(C)CCC3(C)C(=CC(=O)[C@@H]4C5(C)CC[C@H](O[C@H]6O[C@H](C(=O)O)C(O)C(O)[C@H]6O[C@@H]6O[C@H](C(=O)O)C(O)C(O)C6O)C(C)(C)[C@@H]5CCC43C)[C@@H]2C1 (stereo partly drawn)	/	/	/	/	.	/
CCCCn1c(-c2cccnc2)n[nH]c1=S	?	.	.	.	?	.
Cc1ccc(C(=O)OCC(=O)c2c[nH]c3ccccc23)cc1S(=O)(=O)N1CCCCC1	.	16µM	.	.	.	.
COc1ccc(N2CCN(C(=O)c3sc4nc5n(c(=O)c4c3C)CCC5)CC2)cc1	/	/	/	/	.	.
CCn1c(-c2csc(C(C)C)c2)n[nH]c1=S	.	.	.	.	.	.
O=C1C(Cl)=CC(=Nc2ccc(O)cc2)C=C1Cl	?	28.2µM	/	.	?	?
CO/N=C(\C(=O)N[C@@H]1C(=O)N2C(C(=O)[O-])=C(C[n+]3cccc4c3CCCC4)CS[C@H]12)c1csc(N)n1	/	/	/	/	.	/
Oc1c(/C=N/c2ccccn2)sc2ccccc12	.	.	6.3µM	.	.	.
Oc1c(C=Nc2ccc(Cl)cn2)sc2ccccc12	.	.	.	.	.	.
CCOC(=O)N1CCN(C(=O)C2CCN(C(=O)c3ccccc3C)CC2)CC1	/	/	/	?	7.94µM	/
C/C(=N\NP(=S)(c1ccccc1)c1ccccc1)c1ccc(O)cc1O	.	16µM	.	.	.	.
COc1ccc2[nH]c(C)c(CCN(Cc3cccs3)C(=S)Nc3cccc(F)c3)c2c1	?	45µM	.	.	.	.
Cc1ccc(-n2c(-c3cnccn3)n[nH]c2=S)c(Br)c1	.	.	31.6µM	.	?	.
O=C(/C=C/c1ccccc1)Nc1cccnc1Cl	.	.	.	.	.	?
Cc1cccc(C(=O)n2c(=S)nc3ccccn32)c1	.	.	13µM	?	.	.
CCOC(=O)c1cc(C)n(CC2CCC(C(=O)Nc3cc(OC)cc(OC)c3)CC2)c1C (stereo not drawn)	/	/	/	/	.	.
COc1ccc(-c2cn3nc4c(nc3n2)CCCC4)cc1	.	.	16µM	.	.	.
CC(C)c1cnc2c(c1SCc1cccc(C(F)(F)F)c1)c(=O)n(C)c(=O)n2C	/	/	/	/	?	.
COc1c(Cl)cccc1-c1cn2ccccc2n1	.	.	7.1µM	?	.	.
O=C(Nc1ccc(S(=O)(=O)Nc2nccs2)cc1)c1ccc(F)c(S(=O)(=O)N2CCOCC2)c1	.	7.94µM	.	.	.	?
CCOC(=O)C1CCN(C(=O)CN2c3ccc(C(C)C)cc3-c3ccccc3S2(=O)=O)CC1	/	/	/	/	.	.
CC(C)c1cc(C(=O)NC(C)c2ccccc2)no1 (stereo not drawn)	/	/	/	/	.	.
CC(=NCc1ccccc1)c1ccc(O)cc1O	/	/	/	.	.	/
O=C(O)CC1Oc2ccc(Cl)cc2NC1=O (stereo not drawn)	.	11µM	.	.	.	?
CC(C)(C)NC(=O)NC(=O)CN1CCN(c2ccc(O)cc2)CC1	?	.	12.6µM	.	?	?
